Test results from ChEMBL document CHEMBL1961873, “Compounds: GSK PKIS; Assays: Nanosyn kinase panel” (2012).

Legend:
[1] = target: T1, Inhibitor of nuclear factor kappa-B kinase subunit epsilon (Homo sapiens) (UniProt Q14164); conditions: at 1 µM;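 also: reported values are averaged percent inhibition figures against human IKKε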
T1 sequence (whole entry): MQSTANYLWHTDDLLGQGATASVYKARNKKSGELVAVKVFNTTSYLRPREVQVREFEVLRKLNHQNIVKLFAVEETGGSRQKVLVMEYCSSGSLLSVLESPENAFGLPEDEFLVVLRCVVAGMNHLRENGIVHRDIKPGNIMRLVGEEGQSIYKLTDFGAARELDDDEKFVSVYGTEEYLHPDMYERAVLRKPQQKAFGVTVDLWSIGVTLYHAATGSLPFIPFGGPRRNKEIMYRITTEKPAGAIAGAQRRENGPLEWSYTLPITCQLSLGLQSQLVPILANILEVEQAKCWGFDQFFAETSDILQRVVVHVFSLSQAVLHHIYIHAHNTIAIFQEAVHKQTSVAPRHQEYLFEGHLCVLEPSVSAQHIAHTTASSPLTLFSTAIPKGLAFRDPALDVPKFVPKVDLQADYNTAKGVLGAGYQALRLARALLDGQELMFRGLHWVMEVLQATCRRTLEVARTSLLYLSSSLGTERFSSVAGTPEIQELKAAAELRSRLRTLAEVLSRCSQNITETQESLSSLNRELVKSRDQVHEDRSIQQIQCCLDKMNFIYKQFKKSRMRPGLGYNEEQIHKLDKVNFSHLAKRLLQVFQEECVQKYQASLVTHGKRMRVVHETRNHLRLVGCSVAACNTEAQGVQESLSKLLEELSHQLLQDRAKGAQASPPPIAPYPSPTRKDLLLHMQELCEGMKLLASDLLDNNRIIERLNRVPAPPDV

[2] = target: T2, Serine/threonine-protein kinase Nek1 (Homo sapiens) (UniProt Q96PY6); conditions: at 0.1 µM
T2 sequence (whole entry): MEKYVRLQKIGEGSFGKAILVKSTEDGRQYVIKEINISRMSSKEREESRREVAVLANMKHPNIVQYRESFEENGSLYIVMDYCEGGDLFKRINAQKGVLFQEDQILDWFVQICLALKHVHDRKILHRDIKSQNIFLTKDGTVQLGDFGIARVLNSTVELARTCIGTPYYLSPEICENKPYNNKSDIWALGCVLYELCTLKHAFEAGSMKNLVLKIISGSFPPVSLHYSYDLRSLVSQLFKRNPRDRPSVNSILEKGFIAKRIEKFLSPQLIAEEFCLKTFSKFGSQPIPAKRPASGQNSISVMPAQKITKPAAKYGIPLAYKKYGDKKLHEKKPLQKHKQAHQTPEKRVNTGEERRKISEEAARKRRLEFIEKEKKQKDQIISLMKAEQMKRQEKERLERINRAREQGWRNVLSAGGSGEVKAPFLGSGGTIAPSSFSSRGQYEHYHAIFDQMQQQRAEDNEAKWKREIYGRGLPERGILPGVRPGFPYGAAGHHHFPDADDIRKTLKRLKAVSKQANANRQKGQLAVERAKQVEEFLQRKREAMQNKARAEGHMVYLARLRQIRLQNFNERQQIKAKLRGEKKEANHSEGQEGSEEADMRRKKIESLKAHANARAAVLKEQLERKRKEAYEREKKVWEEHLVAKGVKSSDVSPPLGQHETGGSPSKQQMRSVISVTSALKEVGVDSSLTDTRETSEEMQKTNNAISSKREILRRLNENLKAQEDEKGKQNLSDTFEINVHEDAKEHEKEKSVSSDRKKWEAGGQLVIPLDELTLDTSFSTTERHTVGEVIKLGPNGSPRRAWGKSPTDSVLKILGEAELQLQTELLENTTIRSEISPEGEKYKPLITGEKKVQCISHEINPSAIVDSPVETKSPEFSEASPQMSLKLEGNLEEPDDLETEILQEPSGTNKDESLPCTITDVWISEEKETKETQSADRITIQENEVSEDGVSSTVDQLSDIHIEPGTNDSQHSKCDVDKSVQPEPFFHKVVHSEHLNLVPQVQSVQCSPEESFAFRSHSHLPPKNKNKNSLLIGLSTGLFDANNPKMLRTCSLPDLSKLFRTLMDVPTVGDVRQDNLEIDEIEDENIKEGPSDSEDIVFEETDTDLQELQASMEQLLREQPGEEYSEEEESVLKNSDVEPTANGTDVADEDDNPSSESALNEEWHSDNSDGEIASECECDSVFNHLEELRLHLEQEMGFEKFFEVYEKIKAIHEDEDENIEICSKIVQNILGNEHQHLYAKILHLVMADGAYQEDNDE

[3] = target: T2, Serine/threonine-protein kinase Nek1 (Homo sapiens); conditions: at 1 µM
[4] = target: T3, Serine/threonine-protein kinase Nek2 (Homo sapiens) (UniProt P51955); conditions: at 0.1 µM
T3 sequence (whole entry): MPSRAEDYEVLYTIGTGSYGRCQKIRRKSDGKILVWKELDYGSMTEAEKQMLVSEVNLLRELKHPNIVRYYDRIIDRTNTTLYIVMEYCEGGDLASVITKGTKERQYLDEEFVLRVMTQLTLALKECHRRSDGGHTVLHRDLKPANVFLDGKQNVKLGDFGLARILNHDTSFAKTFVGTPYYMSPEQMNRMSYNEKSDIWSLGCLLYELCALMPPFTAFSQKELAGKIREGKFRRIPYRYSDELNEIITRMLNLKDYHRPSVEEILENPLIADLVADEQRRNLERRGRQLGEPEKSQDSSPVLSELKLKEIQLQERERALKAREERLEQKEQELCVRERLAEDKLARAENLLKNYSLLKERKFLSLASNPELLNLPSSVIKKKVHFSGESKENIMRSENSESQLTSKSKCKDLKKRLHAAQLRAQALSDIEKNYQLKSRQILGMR

[5] = target: T3, Serine/threonine-protein kinase Nek2 (Homo sapiens); conditions: at 1 µM
[6] = target: Serine/threonine-protein kinase Nek6 (Homo sapiens) (UniProt Q9HC98); conditions: at 0.1 µM
[7] = target: Serine/threonine-protein kinase Nek6 (Homo sapiens) (UniProt Q9HC98); conditions: at 1 µM
[8] = target: Serine/threonine-protein kinase Nek7 (Homo sapiens) (UniProt Q8TDX7); conditions: at 0.1 µM
[9] = target: Serine/threonine-protein kinase Nek7 (Homo sapiens) (UniProt Q8TDX7); conditions: at 1 µM
[10] = target: T4, Serine/threonine-protein kinase Nek9 (Homo sapiens) (UniProt Q8TD19); conditions: at 0.1 µM;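 also: reported value is the mean percent inhibition of NEK9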
T4 sequence (whole entry): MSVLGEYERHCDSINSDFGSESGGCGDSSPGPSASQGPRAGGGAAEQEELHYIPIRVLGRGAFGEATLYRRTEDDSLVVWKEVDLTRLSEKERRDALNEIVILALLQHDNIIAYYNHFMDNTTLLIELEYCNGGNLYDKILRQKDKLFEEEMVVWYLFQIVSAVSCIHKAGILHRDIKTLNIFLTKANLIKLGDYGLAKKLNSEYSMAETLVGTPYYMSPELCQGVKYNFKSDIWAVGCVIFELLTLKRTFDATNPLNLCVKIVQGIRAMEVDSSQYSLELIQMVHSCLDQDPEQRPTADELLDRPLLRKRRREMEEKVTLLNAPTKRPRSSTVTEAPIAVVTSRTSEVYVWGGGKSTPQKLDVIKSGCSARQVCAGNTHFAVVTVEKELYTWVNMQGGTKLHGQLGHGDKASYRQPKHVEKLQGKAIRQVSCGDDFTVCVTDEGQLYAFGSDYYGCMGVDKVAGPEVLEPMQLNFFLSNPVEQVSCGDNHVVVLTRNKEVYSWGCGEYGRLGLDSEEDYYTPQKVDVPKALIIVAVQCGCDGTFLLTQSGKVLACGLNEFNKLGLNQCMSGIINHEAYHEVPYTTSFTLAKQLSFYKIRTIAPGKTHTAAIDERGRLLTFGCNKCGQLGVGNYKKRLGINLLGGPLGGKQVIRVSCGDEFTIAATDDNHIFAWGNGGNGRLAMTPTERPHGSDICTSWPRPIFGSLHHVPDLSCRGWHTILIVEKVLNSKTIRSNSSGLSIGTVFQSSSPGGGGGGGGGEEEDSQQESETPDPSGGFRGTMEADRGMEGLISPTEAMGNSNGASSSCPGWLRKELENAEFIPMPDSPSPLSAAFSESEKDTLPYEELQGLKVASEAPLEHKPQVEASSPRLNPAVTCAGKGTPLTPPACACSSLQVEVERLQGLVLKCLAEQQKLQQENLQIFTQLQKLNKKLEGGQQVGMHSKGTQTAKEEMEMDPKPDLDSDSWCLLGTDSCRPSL

Sequence of Serine/threonine-protein kinase Nek6 (Homo sapiens) (Q9HC98 whole entry): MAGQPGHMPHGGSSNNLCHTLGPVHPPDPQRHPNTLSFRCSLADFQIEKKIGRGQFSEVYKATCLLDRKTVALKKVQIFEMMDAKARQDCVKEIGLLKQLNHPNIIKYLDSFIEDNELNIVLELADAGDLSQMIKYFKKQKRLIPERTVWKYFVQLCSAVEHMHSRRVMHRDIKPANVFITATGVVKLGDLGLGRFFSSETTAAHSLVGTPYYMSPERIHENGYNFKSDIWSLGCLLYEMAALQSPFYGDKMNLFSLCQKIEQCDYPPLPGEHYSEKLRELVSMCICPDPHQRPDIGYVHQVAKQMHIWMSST
Sequence of Serine/threonine-protein kinase Nek7 (Homo sapiens) (Q8TDX7 whole entry, looked up): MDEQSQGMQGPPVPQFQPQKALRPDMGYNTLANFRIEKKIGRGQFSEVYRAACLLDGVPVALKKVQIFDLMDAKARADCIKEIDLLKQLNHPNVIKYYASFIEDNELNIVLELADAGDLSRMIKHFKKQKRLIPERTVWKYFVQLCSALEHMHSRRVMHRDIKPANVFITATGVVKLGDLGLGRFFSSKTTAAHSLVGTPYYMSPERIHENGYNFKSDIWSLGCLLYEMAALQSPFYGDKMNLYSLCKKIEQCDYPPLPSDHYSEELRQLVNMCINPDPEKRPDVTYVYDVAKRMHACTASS

CC1=C(C(=O)Nc2ccc3[nH]ncc3c2)C(c2ccc(F)cc2)NC(=O)N1 (stereo not given)
inhibition [1]: 4.43% | inhibition [2]: 2.09% | inhibition [3]: 4.56% | inhibition [4]: 3.07% | inhibition [5]: 2.73% | inhibition [6]: 0.8% | inhibition [7]: 0.71% | inhibition [8]: 3.54% | inhibition [9]: 2.72% | inhibition [10]: 2.85%
